# Results from the supplement of paper PMC9254222.
# The full ranking holds about 1,100 compounds; the median of “Wnt reporter firefly/Renilla luciferase ratio relative to plate median” is about 1.1, and the highest 2% start at about 1.6. This excerpt belongs to a sample that is enriched for the highest values.
# System: HEK293T (UBE3A T485A transfected, BAR Wnt reporter)
# Test: Wnt reporter firefly/Renilla luciferase ratio relative to plate median (fold (linear ratio)); higher = more Wnt/beta-catenin reporter activation
# Conditions: 24 h
# Outline: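 HEK293T cells carrying a transfected BAR firefly luciferase Wnt reporter, TK-Renilla and an expression plasmid were exposed to chemicals at 0.01–100 uM for 24 h, with dosing four hours after transfection. Readout used Dual-Glo luciferase. The firefly/Renilla ratio defined Wnt activity and raw Renilla defined cell health, each median-centred per plate. Figures are means of four biological replicates.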
SMILES,Wnt reporter firefly/Renilla luciferase ratio (concentration: 0.1 uM),Wnt reporter firefly/Renilla luciferase ratio (concentration: 1 uM),Wnt reporter firefly/Renilla luciferase ratio (concentration: 10 uM),Wnt reporter firefly/Renilla luciferase ratio (concentration: 100 uM),Wnt reporter firefly/Renilla luciferase ratio (concentration: 0.01 uM)
COC(=O)CC(=O)OC [Dimethyl malonate],1.02,1.16,0.907,1.28,–
"CC1(C)C(=O)N(Cl)C(=O)N1Cl [1,3-Dichloro-5,5-dimethylhydantoin]",0.845,0.849,0.887,1.63,–
Cc1occc1C(=O)Nc1ccc(C(=O)N2CCC(F)(F)/C(=C\C(=O)N3CCC(N4CCCCC4)CC3)c3ccccc32)cc1.Cc1occc1C(=O)Nc1ccc(C(=O)N2CCC(F)(F)/C(=C\C(=O)N3CCC(N4CCCCC4)CC3)c3ccccc32)cc1.O=C(O)/C=C/C(=O)O,1.22,0.982,0.94,–,–
CC(C)(C)c1cc(/C=C2\SC(=N)NC2=O)cc(C(C)(C)C)c1O.CS(=O)(=O)O [Darbufelone mesylate],1.11,0.907,1.28,–,–
CC1CCC(NC(=O)N(CCCl)N=O)CC1 (stereo unspecified) [Semustine],0.921,0.986,0.864,0.475,1.09
CN(C)[C@@H]1C(O)=C(C(N)=O)C(=O)[C@@]2(O)C(O)=C3C(=O)c4c(O)cccc4[C@@](C)(O)[C@H]3[C@H](O)[C@@H]12.Cl [Oxytetracycline hydrochloride],1.09,1.03,0.562,0.0778,–
O=c1c(-c2ccc(O)cc2)coc2cc(O)cc(O)c12 [Genistein],1.45,1.16,0.958,0.631,1.71
OCCNCCO [Diethanolamine],1.17,0.992,1.4,2.49,–
O=c1c(O)c(-c2ccc(O)c(O)c2)oc2cc(O)cc(O)c12 [Quercetin],1.1,1.09,1.38,–,–
NC(CCCP(=O)(O)O)C(=O)O (racemic),1.19,0.925,0.918,1.69,1.35
CCN(CC)CCNc1ccc(CNC=O)c2sc3ccc(OC)cc3c(=O)c12,1.79,0.887,0.373,–,–
COc1ccc(C(=O)Nc2nc3ccccc3c(NCc3ccccc3)c2C#N)cc1,1.27,1.14,0.744,0.357,–
CCCCC(CC)CO (stereo unspecified) [2-Ethyl-1-hexanol],0.976,0.988,1.62,0.964,–
CCCCC(CC)COP(=O)(OCC(CC)CCCC)OCC(CC)CCCC (stereo unspecified) [Tris(2-ethylhexyl) phosphate],0.978,1.17,1.11,0.917,–
C[C@]12CC[C@@H]3c4ccc(O)cc4CC[C@H]3[C@@H]1CC[C@@H]2O [17beta-Estradiol],0.999,0.932,0.591,–,–
c1ccc(Nc2ccccc2)cc1 [Diphenylamine],1.08,1.19,1.18,1.24,1.05
O=C1c2c(O)cccc2Cc2cccc(O)c21 [Anthralin],0.825,1.04,1.46,0.798,–
O=c1c(-c2ccc(O)cc2)coc2cc(O)ccc12 [Daidzein],1.11,1.11,1.12,0.372,–
C=CC(=C)CCC=C(C)C [Myrcene],1.05,0.768,1.02,1.15,–
CC/C(=C(/CC)c1ccc(O)cc1)c1ccc(O)cc1 [Diethylstilbestrol],0.897,0.807,0.741,0.205,–

SMILES,Wnt reporter firefly/Renilla luciferase ratio (concentration: 0.1 uM),Wnt reporter firefly/Renilla luciferase ratio (concentration: 1 uM),Wnt reporter firefly/Renilla luciferase ratio (concentration: 10 uM),Wnt reporter firefly/Renilla luciferase ratio (concentration: 100 uM),Wnt reporter firefly/Renilla luciferase ratio (concentration: 0.01 uM)
"CC(C)(c1cc(Br)c(O)c(Br)c1)c1cc(Br)c(O)c(Br)c1 [3,3',5,5'-Tetrabromobisphenol A]",1.05,0.95,1.03,0.332,–
C/C=C/c1ccc(OC)cc1 [(E)-Anethole],1.22,0.971,1.15,1.58,–
CC(C)NCC(O)c1ccc(O)c(O)c1.Cl (stereo unspecified) [Isoproterenol hydrochloride],1.1,1.23,1.15,0.309,–
c1ccc2c(c1)-c1cccc3c1c-2cc1ccccc13 [Benzo(b)fluoranthene],1.22,1.22,1.45,1.45,–
CCCCC(CC)COC(=O)CCCCCCCCC(=O)OCC(CC)CCCC (stereo unspecified) [Bis(2-ethylhexyl) decanedioate],0.935,1.08,1.07,1.12,–
CC(C)CCO [Isopentyl alcohol],1.15,0.978,1.1,1.03,–
CCCCCCCCCCCCc1ccccc1 [Dodecylbenzene],1.06,1.03,1.08,0.984,–
Cl.NCC1(Cc2noc(=O)[nH]2)CCCCC1,0.992,0.928,0.857,1.16,–
CN(C)[C@@H]1C(O)=C(C(N)=O)C(=O)[C@@]2(O)C(O)=C3C(=O)c4c(O)cccc4[C@@](C)(O)[C@H]3C[C@@H]12 [Tetracycline],1.15,1.17,1.43,0.703,–
CN1CCC[C@H]1c1cccnc1 [Nicotine],1.15,1.19,1.12,1.18,–
O=C([O-])c1[nH]n(-c2ccc(S(=O)(=O)[O-])cc2)c(=O)c1/N=N/c1ccc(S(=O)(=O)[O-])cc1.[Na+].[Na+].[Na+] [FD&C Yellow 5],1.26,0.877,1.26,1.86,–
CCCCc1oc2ccccc2c1C(=O)c1cc(I)c(OCCN(CC)CC)c(I)c1.Cl [Amiodarone hydrochloride],1.18,1.09,1,1.11,–
Oc1ccc2ccccc2c1/N=N/c1ccccc1 [C.I. Solvent Yellow 14],1.12,1.2,1.14,1.37,–
COc1cc(S(=O)(=O)[O-])c(C)cc1/N=N/c1c(O)ccc2cc(S(=O)(=O)[O-])ccc12.[Na+].[Na+],1.19,1,1.45,2.21,–
[Cl-].[Li+],0.845,0.926,0.875,1.27,0.768
"CC(C)c1cccc(C(C)C)c1 [1,3-Diisopropylbenzene]",1.14,0.929,1.33,1.5,–
Oc1ccc(O)cc1 [Hydroquinone],0.941,0.865,0.902,0.377,–
Cc1ncc([C@@H](CCCCCCc2ccc3c(n2)NCCC3)CC(=O)O)cn1,1.25,1.42,1.78,1.55,–
CN(C)[C@@H]1C(O)=C(C(N)=O)C(=O)[C@@]2(O)C(O)=C3C(=O)c4c(O)cccc4[C@@](C)(O)[C@H]3[C@H](O)[C@@H]12.O.O [Oxytetracycline dihydrate],2.3,1.22,1.34,0.951,1.55
CS(=O)(=O)c1ccc([C@@H](CC2CCCC2)C(=O)Nc2cnccn2)cc1Cl,1.12,1.16,0.922,0.278,–

SMILES,Wnt reporter firefly/Renilla luciferase ratio (concentration: 0.1 uM),Wnt reporter firefly/Renilla luciferase ratio (concentration: 1 uM),Wnt reporter firefly/Renilla luciferase ratio (concentration: 10 uM),Wnt reporter firefly/Renilla luciferase ratio (concentration: 100 uM),Wnt reporter firefly/Renilla luciferase ratio (concentration: 0.01 uM)
Cc1cnc(-c2cnc(NCCNc3ccc(C#N)cn3)nc2-c2ccc(Cl)cc2Cl)[nH]1,1.5,5.86,128,–,1.03
Cc1nc(-c2ccc3c(c2)CCN(CCC2CCC(NC(=O)/C=C/c4ccc(F)cc4)CC2)CC3)no1.Cl (stereo unspecified),1.22,0.948,0.916,0.983,–
c1ccc2[nH]c(-c3cscn3)nc2c1 [Thiabendazole],1.03,1.08,1.27,1.24,1.24
O=C(O)c1cc(/N=N/c2ccc(S(=O)(=O)Nc3ccccn3)cc2)ccc1O [Sulfasalazine],0.944,0.993,1.33,3.01,–
C[C@@H]1C[C@H]2[C@@H]3CCC4=CC(=O)C=C[C@]4(C)[C@@]3(F)[C@@H](O)C[C@]2(C)[C@@]1(O)C(=O)COP(=O)([O-])[O-].[Na+].[Na+] [Dexamethasone sodium phosphate],1.15,1.09,1.2,0.968,–
O=S(=O)([O-])c1ccc(/N=N/c2c(O)ccc3cc(S(=O)(=O)[O-])ccc23)cc1.[Na+].[Na+] [FD&C Yellow 6],1.08,0.966,1.22,2.05,–
c1ccc2ncccc2c1 [Quinoline],0.857,1.13,1.43,1.26,–
COCCOC[C@H](CC1(C(=O)N[C@H]2CC[C@@H](C(=O)O)CC2)CCCC1)C(=O)Oc1ccc2c(c1)CCC2 [Candoxatril],1.15,1.05,1,0.894,–
CC(=O)OC/C=C(\C)CCC=C(C)C [Geranyl acetate],1.1,0.97,1.27,1.23,–
COc1ccc([N+](=O)[O-])cc1N [2-Methoxy-5-nitroaniline],0.964,0.988,1.04,1.14,–
CCOC(=O)c1ccc(O)cc1 [Ethylparaben],0.886,0.966,0.941,0.734,–
CCCCCCC(CCCCCCCCCCC(=O)OCC(COC(C)=O)OC(C)=O)OC(C)=O (stereo unspecified) [Grinstad Soft-N-Safe],0.94,1.29,1.08,1.54,–
O=c1[nH]c2ccc(S(=O)CCN3CCC(Cc4ccc(F)cc4)CC3)cc2o1 (stereo unspecified) [Besonprodil],1.11,0.965,0.993,0.313,–
"CC1(C)C(=O)N(Br)C(=O)N1Br [1,3-Dibromo-5,5-dimethylhydantoin]",0.79,1.01,1.06,1.25,–
C1N2CN3CN1CN(C2)C3 [Methenamine],1.17,1.16,1.23,1.71,–
"Cc1ccc(C)c(C)c1 [1,2,4-Trimethylbenzene]",0.982,0.965,0.884,1.09,–
Cc1ccc2ncccc2c1 [6-Methylquinoline],0.931,0.836,1.29,1.81,–
CC(C)=CCCC(C)CCO (stereo unspecified) [Citronellol],1.07,0.904,1.18,1.64,–
NC(=O)N1C(=O)C(C(=O)c2cc(Cl)cs2)c2cc(F)c(Cl)cc21 (stereo unspecified),0.988,0.996,1.38,1.26,–
C[C@]12CC[C@@H]3c4ccc(O)cc4CC[C@H]3[C@@H]1CC[C@H]2O [17alpha-Estradiol],0.699,1.04,0.715,–,–
